Assay outcomes: PubChem, several laboratories
The list is not random: actives were taken first. Their share in the collection is about 1.6%.
Sa ugtP lethal: growth inhibition of S. aureus ugtP deletion strain; S. aureus RN4220 ugtP deletion, OD600 growth, 16 h; growth inhibition, % (concentration not given with the values); 330,000 compounds, 0.54% hits; AID 1259309; in the data active = growth inhibition above about 68%
Mtb hypoxia inh: inhibitors of hypoxia-regulated fluorescent reporter in Mycobacterium tuberculosis. M. tuberculosis hypoxia-regulated fluorescent reporter, fluorescence. fluorescence inhibition, % (test concentration not listed). 300,000 compounds, 0.1% hits; in the data active = fluorescence inhibition mostly above about 23%, no sharp cut-off; inactive = mostly below about 17%
RecA splice inh: Mtb RecA intein splicing inhibition; P9WHJ3; cell-free RecA intein splicing, fluorescence; inhibition, % (concentration not given with the values); 290,000 compounds, 0.75% hits; AID 2221; in the data active = inhibition above about 30%
CCHF vOTU inh: blocks the CCHF virus ovarian tumor domain protease; inhibition, % at 11.5 µM; AID 651958; 370,000 compounds, 0.55% hits; CCHFV vOTU protease, Pep-AMC fluorescence; in the data active = inhibition above about 30%
BJeLR lethal: kills HRASV12-expressing BJeLR cells | BJeLR (HRASV12) viability, CellTiter-Glo ATP luminescence, 48 h | inhibition, % (no concentration beside the values) | 300,000 compounds, 0.17% hits | AID 1554; in the data active = inhibition above about 50%
Sa RN4220 lethal: kills Staphylococcus aureus RN4220 | 330,000 compounds, 0.33% hits | inhibition, % (test concentration not listed) | AID 1259311 | S. aureus RN4220 growth, OD600, 16 h; in the data active = inhibition above about 85%
GFP chromophore: counter-screen: blocks GFP chromophore formation; shares compounds with RecA splice inh; cell-free GFP chromophore formation, fluorescence; EC50, µM; 2,100 compounds, 83% hits; AID 434968; call rule not given here
Hits are given with their value; - = inactive; . = no result given.

SMILES | Sa ugtP lethal | Mtb hypoxia inh | RecA splice inh | CCHF vOTU inh | BJeLR lethal | Sa RN4220 lethal | GFP chromophore
C/C(CC(=O)Nc1cc(C)ccn1)=N\NC(=O)c1cccc(F)c1 | . | . | 43 | - | - | . | 33
COc1ccc(C(=O)c2c(C(F)(F)F)oc3c2C(=O)c2ccccc2C3=O)cc1OC | - | . | 66.8 | 63.6 | - | - | 11.4
CCCCc1nc(NCCO)c(C#N)c2c1CCCC2 | - | - | - | - | - | - | .
O=C(NCCN1CCOCC1)c1ccncc1 | - | - | - | - | - | - | .
COC(=O)[C@@]12CCCN1C(c1ccc(-c3ccc(C(C)=O)cc3)c(OC)c1)C1C(=O)N(C)C(=O)C12 (some centres not stated) | - | - | . | . | . | - | .
Oc1[nH]c2ccccc2c1C=Nc1nccs1 | - | . | . | . | . | - | .
C#CCOCCOCCOCCNc1nc(N2CCN(C(=O)CCCCCCCCCCNC(=O)C(CCCCN)n3cc(C)nn3)CC2)nc(N2CCN(C(=O)CCCCCCCCCCNC(=O)C(C(C)O)n3cc(C)nn3)CC2)n1 (configuration not stated) | - | - | . | . | . | - | .
COc1cc(C(c2c(C)[nH][nH]c2=O)c2c(C)[nH][nH]c2=O)cc(OC)c1OC | - | - | 95.7 | - | - | - | 0.508
CCC1C(=O)N(c2nc(C)cc(C)n2)N=C1C (configuration not stated) | - | - | 67.4 | - | - | - | 19.5
C/C(CC(=O)Nc1ccccn1)=N\NC(=O)c1cccc(C)c1 | . | . | 41 | - | - | . | 37
CC/C(=C/c1sc2ccc(C)cc2[n+]1CCCS(=O)(=O)[O-])SC | - | - | - | - | - | - | .
COc1ccc(C(CC(=O)O)c2cc(OC)c(OC)c(OC)c2)cc1OC (configuration not stated) | . | . | . | - | . | . | .
N#CC1(NC(=O)COC(=O)c2cc(O)c3ccccc3c2O)CCCCC1 | - | - | 81.4 | . | - | - | 4.83
Cc1nn(-c2ccccc2)c2c1C1(C(=O)N(C(C)C)c3ccccc31)C(C#N)=C(N)O2 (configuration not stated) | - | - | 81.4 | - | - | 91.7 | 11.9
CCCCC1CCCO[C@@](C(=O)NCc2ccccn2)(C(F)(F)F)C1 (some centres not stated) | - | - | . | . | . | - | .
Cc1ccc(C(=O)C(OC(=O)CN2C(=O)c3ccccc3C2=O)c2ccccc2)cc1C (configuration not stated) | - | - | 31 | - | - | - | -
CCCCCC(=O)Cc1cc(O)cc2c1C(=O)Oc1cc(O)c(C(=O)O)c(CCCCC)c1O2 | - | . | 66.3 | . | - | - | 7.25
COC1(OC)C(/C=C/c2ccc(Cl)cc2)C(C#N)(C#N)C1(OC)OC (configuration not stated) | . | . | 73 | - | - | . | -
C(#Cc1ccccc1)C[N+]1(CC#Cc2ccccc2)CCCCC1 | - | - | - | - | - | - | .
Cc1ccc(CN=c2c([N+](=O)[O-])nn(-c3ccc(Cl)cc3)n2O)cc1 | - | - | - | - | - | - | .
CC(=NNC(=O)COc1ccc(C(C)(C)C)cc1)c1ccc2c(c1)OCCO2 | - | - | . | . | . | - | .
COC(=O)c1ccccc1NC(=S)NC(=O)c1ccc(C)cc1 | - | - | 36.5 | - | - | - | 0.495
CC1=Nc2cccc3cccc(c23)N1C | - | . | 78 | - | - | - | -
CCn1c(SCC(=O)Nc2nc(-c3ccc(C)cc3)cs2)nnc1-c1ccccc1O | - | . | 37.9 | - | - | - | -
O=[N+]([O-])c1ccc(S(=O)(=O)c2cccc(C(F)(F)F)c2)nc1 | - | - | 49.5 | . | - | - | 30.3
Cc1c(C)c(C)c(CON=Cc2cccs2)c(C)c1C | - | - | . | . | . | - | .
